Measured values reported in PubChem BioAssay (EPA / NIEHS).
The source made the active and inactive calls. Rule for the calls: active = hit-call score of the fitted dose curve at least 0.9, where 1 is the maximum; inactive = score below 0.9.

How the values were obtained:
Conditions in all cases: mRNA level, 48 h; actives raise or lower the signal
[1] = read-out: solute carrier (SLC22A1), SLC22A1 (gene 6580); experiment: LTEA_HepaRG_SLC22A1: Life Technologies and Expression Analysis (LTEA) Assay for solute carrier (SLC22A1) using HepaRG (AID 2283524)
How it was run: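 Differentiated human HepaRG cells in serum-free induction medium, exposed 48 h in duplicate to 8-point half-log series from 100 µM top in 0.5% DMSO. SLC22A1 mRNA by TaqMan qRT-PCR normalized to ACTB, GAPDH, POLR2A; bidirectional fit versus DMSO.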

[2] = read-out: Pyruvate Dehydrogenase Kinase 4 (PDK4), PDK4 (gene 5166); experiment: LTEA_HepaRG_PDK4: Life Technologies and Expression Analysis (LTEA) Assay for Pyruvate Dehydrogenase Kinase 4 (PDK4) using HepaRG (AID 2283525)
How it was run: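 HepaRG cells plated 48 h, then switched to serum-free induction medium and exposed in duplicate for 48 h to 8 half-log concentrations from 100 uM in 0.5% DMSO. PDK4 mRNA measured by qRT-PCR, normalized to ACTB, GAPDH and POLR2A; bidirectional fit versus DMSO.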

[3] = read-out: NAD(P)H dehydrogenase [quinone] 1 (NQO1), NQO1 (gene 1728); experiment: LTEA_HepaRG_NQO1: Life Technologies and Expression Analysis (LTEA) Assay for NAD(P)H dehydrogenase [quinone] 1 (NQO1) using HepaRG (AID 2283526)
How it was run: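 Differentiated HepaRG cells, plated 48 h and then switched to serum-free induction medium, were exposed in duplicate for 48 h to 8-point half-log concentrations up to 100 uM in 0.5% DMSO. mRNA measured by qRT-PCR, normalized to ACTB, GAPDH, POLR2A; bidirectional fit versus DMSO.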

[4] = read-out: Nuclear factor erythroid 2-related factor 2 (Homo sapiens) (UniProt Q16236); experiment: LTEA_HepaRG_NFE2L2: Life Technologies and Expression Analysis (LTEA) Assay for Nuclear factor erythroid 2-related factor 2 (NFE2L2) Transcription Factor using HepaRG (AID 2283527)
How it was run: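 Differentiated human HepaRG cells, serum-free induction medium, exposed 48 h in duplicate to eight half-log concentrations up to 100 uM in 0.5% DMSO. NFE2L2 mRNA by Fluidigm TaqMan qRT-PCR, normalised to ACTB, GAPDH, POLR2A; bidirectional change versus DMSO.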

[5] = read-out: succinate dehydrogenase complex iron sulfur subunit B (SDHB), SDHB (gene 6390); experiment: LTEA_HepaRG_SDHB: Life Technologies and Expression Analysis (LTEA) Assay for succinate dehydrogenase complex iron sulfur subunit B (SDHB) using HepaRG (AID 2283528)
How it was run: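 HepaRG, 48 h exposure, 8-pt half-log series from 100 uM in 0.5% DMSO, duplicates. Readout: SDHB mRNA by Fluidigm qRT-PCR vs housekeeping genes; bidirectional fit relative to DMSO.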

[6] = read-out: Signal transducer and activator of transcription 3 (Homo sapiens) (UniProt P40763); experiment: LTEA_HepaRG_STAT3: Life Technologies and Expression Analysis (LTEA) Assay for Signal transducer and activator of transcription (STAT3) using HepaRG (AID 2283529)
How it was run: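 Differentiated HepaRG cells, serum-free induction medium, dosed 48 h in duplicate, 8 half-log concentrations from 100 uM in 0.5% DMSO. STAT3 mRNA by qRT-PCR, normalised to ACTB, GAPDH, POLR2A; bidirectional fit versus DMSO.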

[7] = read-out: solute carrier (SLCO1B1), SLCO1B1 (gene 10599); experiment: LTEA_HepaRG_SLCO1B1: Life Technologies and Expression Analysis (LTEA) Assay for solute carrier (SLCO1B1) using HepaRG (AID 2283530)
How it was run: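 Differentiated human HepaRG cells were exposed for 48 h in serum-free induction medium to eight half-log concentrations, top 100 uM, in 0.5% DMSO. SLCO1B1 mRNA was measured by qRT-PCR, normalized to ACTB, GAPDH and POLR2A, and fitted bidirectionally against DMSO.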

[8] = read-out: Transforming Growth Factor (TGFA), TGFA (gene 7039); experiment: LTEA_HepaRG_TGFA: Life Technologies and Expression Analysis (LTEA) Assay for Transforming Growth Factor (TGFA) using HepaRG (AID 2283532)
How it was run: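 Differentiated HepaRG cells exposed 48 hours in serum-free induction medium, 0.5% DMSO vehicle, 8-point half-log series from 100 uM, in duplicate. TGFA mRNA by TaqMan qRT-PCR, normalised to ACTB, GAPDH, POLR2A; bidirectional fit versus DMSO.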

[9] = read-out: Transforming Growth Factor (TGFB1), TGFB1 (gene 7040); experiment: LTEA_HepaRG_TGFB1: Life Technologies and Expression Analysis (LTEA) Assay for Transforming Growth Factor (TGFB1) Transporter using HepaRG (AID 2283533)
How it was run: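 Differentiated HepaRG cells exposed 48 hr in serum-free induction medium to eight half-log concentrations up to 100 uM (0.5% DMSO), duplicate; TGFB1 mRNA by TaqMan qRT-PCR normalised to ACTB, GAPDH, POLR2A; bidirectional fit against DMSO.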

[10] = read-out: sulfotransferase 2A1 (SULT2A1), SULT2A1 (gene 6822); experiment: LTEA_HepaRG_SULT2A1: Life Technologies and Expression Analysis (LTEA) Assay for sulfotransferase 2A1 (SULT2A1) using HepaRG (AID 2283531)
How it was run: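 HepaRG human liver cells, 48 h exposure in serum-free induction medium to 8 half-log concentrations topping at 100 µM (0.5% DMSO), duplicate wells. SULT2A1 mRNA measured by TaqMan qRT-PCR, normalized to ACTB/GAPDH/POLR2A; bidirectional fit against DMSO.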

Measured: AC50

Chain of Nuclear factor erythroid 2-related factor 2 (Homo sapiens) (Q16236 whole entry, looked up): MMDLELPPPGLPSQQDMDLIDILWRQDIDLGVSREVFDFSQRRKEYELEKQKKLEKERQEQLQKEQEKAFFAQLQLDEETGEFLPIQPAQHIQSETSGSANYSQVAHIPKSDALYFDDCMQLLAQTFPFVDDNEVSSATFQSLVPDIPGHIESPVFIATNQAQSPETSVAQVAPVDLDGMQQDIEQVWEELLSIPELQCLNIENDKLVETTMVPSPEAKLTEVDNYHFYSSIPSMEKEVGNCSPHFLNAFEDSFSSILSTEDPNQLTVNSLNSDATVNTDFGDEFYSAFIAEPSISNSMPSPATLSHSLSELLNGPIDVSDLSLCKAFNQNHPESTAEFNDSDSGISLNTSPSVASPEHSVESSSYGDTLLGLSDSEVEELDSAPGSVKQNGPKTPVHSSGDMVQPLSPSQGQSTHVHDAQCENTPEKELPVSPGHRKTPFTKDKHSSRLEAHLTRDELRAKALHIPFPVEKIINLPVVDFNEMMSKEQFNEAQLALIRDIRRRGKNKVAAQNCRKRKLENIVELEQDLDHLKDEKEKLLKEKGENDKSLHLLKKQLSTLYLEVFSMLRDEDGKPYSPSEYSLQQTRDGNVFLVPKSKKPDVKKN
Chain of Signal transducer and activator of transcription 3 (Homo sapiens) (P40763 whole entry, looked up): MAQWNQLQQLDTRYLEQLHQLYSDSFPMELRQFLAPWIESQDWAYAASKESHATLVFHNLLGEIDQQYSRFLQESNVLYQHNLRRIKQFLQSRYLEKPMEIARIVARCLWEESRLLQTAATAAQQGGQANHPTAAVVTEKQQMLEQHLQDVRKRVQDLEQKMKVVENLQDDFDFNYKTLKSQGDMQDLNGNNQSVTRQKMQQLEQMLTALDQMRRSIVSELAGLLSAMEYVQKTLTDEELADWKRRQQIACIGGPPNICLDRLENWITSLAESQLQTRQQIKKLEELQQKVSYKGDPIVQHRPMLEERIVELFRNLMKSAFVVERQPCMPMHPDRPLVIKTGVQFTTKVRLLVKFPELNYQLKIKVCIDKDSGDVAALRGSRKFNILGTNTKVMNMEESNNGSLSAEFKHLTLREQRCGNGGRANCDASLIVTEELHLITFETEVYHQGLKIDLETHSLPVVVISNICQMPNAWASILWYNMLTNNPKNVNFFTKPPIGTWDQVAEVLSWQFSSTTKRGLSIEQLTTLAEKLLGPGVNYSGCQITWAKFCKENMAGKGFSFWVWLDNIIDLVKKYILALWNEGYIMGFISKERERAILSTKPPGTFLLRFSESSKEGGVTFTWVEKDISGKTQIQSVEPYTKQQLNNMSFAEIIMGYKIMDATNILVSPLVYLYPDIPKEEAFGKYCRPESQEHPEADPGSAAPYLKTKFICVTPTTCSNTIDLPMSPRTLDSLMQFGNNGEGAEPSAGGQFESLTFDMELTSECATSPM

O=c1ccc(=O)[nH][nH]1
inactive: [1] | [2] | [3] | [4] | [5] | [6] | [7] | [8] | [9]

O=[N+]([O-])c1cc(C(F)(F)F)c(Cl)c([N+](=O)[O-])c1Nc1ncc(C(F)(F)F)cc1Cl
active: [1] 17.8 µM | [2] 34 µM | [7] 23.4 µM | [10] 50 µM | [9] 79.7 µM
inactive: [3] | [4] | [5] | [6]

O=C(O)c1cc(Oc2ccc(C(F)(F)F)cc2Cl)ccc1[N+](=O)[O-]
active: [2] 42.1 µM | [10] 50 µM
inactive: [1] | [3] | [4] | [5] | [6] | [7] | [9]

CC(C)N(C(=O)SCC(Cl)=C(Cl)Cl)C(C)C
inactive: [1] | [2] | [3] | [4] | [5] | [6] | [7] | [8] | [9]

COc1ccc(C(=CC(=O)N2CCOCC2)c2ccc(Cl)cc2)cc1OC
inactive: [1] | [2] | [3] | [4] | [5] | [6] | [7] | [10] | [9]

CC1(C(=O)Nc2ccc(O)c(Cl)c2Cl)CCCCC1
inactive: [1] | [2] | [3] | [4] | [5] | [6] | [7] | [10] | [8] | [9]

Nc1c(Cl)cc([N+](=O)[O-])cc1Cl
inactive: [3] | [4] | [9]
active: [1] 60.8 µM | [2] 50 µM | [5] 50 µM | [6] 25 µM | [7] 50 µM | [10] 50 µM

C=C(C)[C@H]1Cc2c(ccc3c2O[C@@H]2COc4cc(OC)c(OC)cc4[C@@H]2C3=O)O1
active: [1] 1.95 µM | [2] 13.2 µM | [4] 7.62 µM | [5] 0.358 µM | [7] 12.3 µM | [10] 13.2 µM | [8] 7.78 µM
inactive: [3] | [6] | [9]

CSc1nc(NC(C)C)nc(NC(C)C)n1
active: [1] 34.4 µM | [7] 50 µM | [10] 84.9 µM
inactive: [2] | [3] | [4] | [5] | [6] | [8] | [9]

CCc1cnc(C2=NC(C)(C(C)C)C(=O)N2)c(C(=O)O)c1 (configuration not stated)
inactive: [1] | [2] | [3] | [4] | [5] | [6] | [7] | [10] | [8] | [9]

CC(=NC#N)N(C)Cc1ccc(Cl)nc1
inactive: [1] | [2] | [3] | [4] | [5] | [6] | [7] | [10] | [9]

CNC(=O)ON=C(C)SC
inactive: [1] | [2] | [3] | [4] | [5] | [6] | [7] | [10] | [8] | [9]

CN1COCN(Cc2cnc(Cl)s2)C1=N[N+](=O)[O-]
inactive: [1] | [2] | [3] | [4] | [5] | [6] | [7] | [10] | [8] | [9]

CCCSP(=O)(OCC)SCCC
inactive: [2] | [3] | [4] | [5] | [6] | [7] | [8] | [9]
active: [1] 10.2 µM

Cc1nn(-c2cc(NS(C)(=O)=O)c(Cl)cc2Cl)c(=O)n1C(F)F
inactive: [1] | [2] | [3] | [4] | [5] | [6] | [7] | [10] | [9]

CCOP(=S)(OCC)Oc1ccc2c(C)c(Cl)c(=O)oc2c1
active: [1] 70 µM | [2] 0.837 µM | [4] 22.2 µM
inactive: [3] | [5] | [6] | [7] | [10] | [9]

CCOP(=S)(OCC)OC(Cl)C(Cl)(Cl)Cl (configuration not stated)
inactive: [1] | [2] | [3] | [4] | [5] | [6] | [7] | [10] | [8] | [9]

COc1cccc(C(=O)NN(C(=O)c2cc(C)cc(C)c2)C(C)(C)C)c1C
active: [10] 32.5 µM

CNC(=O)Oc1cccc2c1OC(C)(C)O2
inactive: [10]
